Key:
Test in all cases: DAPPL (digital affinity profiling via proximity ligation, sequencing); 10 mM Tris-HCl pH 7.5, 50 mM NaCl, 1 mM DTT, 4% glycerol, room temperature, 30 min; GST-TFs on glutathione beads, 16-mer random dsDNA library, 0.1% formaldehyde crosslink after washing; high values mean tight binding
Settings in all cases: protein: recombinant; tags: N-terminal GST; dsDNA, one strand shown
[1] = target: T1, FLI1 (Homo sapiens, UniProt Q01543 1-452)
T1 sequence: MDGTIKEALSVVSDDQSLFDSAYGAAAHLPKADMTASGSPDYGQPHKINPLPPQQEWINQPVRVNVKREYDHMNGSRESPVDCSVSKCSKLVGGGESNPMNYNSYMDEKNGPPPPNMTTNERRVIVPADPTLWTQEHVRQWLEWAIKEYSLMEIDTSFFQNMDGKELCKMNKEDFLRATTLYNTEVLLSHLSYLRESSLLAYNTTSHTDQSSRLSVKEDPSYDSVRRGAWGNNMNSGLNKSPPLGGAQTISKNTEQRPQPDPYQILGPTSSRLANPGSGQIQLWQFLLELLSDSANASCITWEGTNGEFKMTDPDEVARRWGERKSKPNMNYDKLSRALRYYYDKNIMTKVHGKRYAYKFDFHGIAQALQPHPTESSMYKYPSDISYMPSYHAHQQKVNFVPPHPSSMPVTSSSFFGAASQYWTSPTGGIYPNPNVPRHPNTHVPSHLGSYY
Method in brief: (§1)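 Yeast served to express human transcription factors as GST fusions, which were then captured on glutathione beads and labelled with DNA barcodes. Pooled with a tag-only sample, they were incubated with 200 nmole of a 16-mer random double-stranded DNA library for 30 min at room temperature in Tris/NaCl/DTT/glycerol buffer, washed, crosslinked with 0.1% formaldehyde, ligated by proximity, amplified by PCR and sequenced. Dividing each hexamer's read frequency for a factor by its frequency for the tag-only sample gives the binding signal.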

[2] = target: SPIB (Homo sapiens, UniProt Q01892 1-262)
SPIB, sequence (Q01892 whole entry): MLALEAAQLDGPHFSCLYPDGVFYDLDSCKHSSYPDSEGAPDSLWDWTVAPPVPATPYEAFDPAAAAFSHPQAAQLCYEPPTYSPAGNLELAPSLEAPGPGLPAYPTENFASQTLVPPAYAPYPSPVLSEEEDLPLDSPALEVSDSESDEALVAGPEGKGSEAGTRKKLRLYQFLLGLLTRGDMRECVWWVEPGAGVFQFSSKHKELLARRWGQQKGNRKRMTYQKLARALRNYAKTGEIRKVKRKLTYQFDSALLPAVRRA
Method in brief: as §1

[3] = target: T2, ELK3 (Homo sapiens, UniProt P41970 1-407)
T2 sequence: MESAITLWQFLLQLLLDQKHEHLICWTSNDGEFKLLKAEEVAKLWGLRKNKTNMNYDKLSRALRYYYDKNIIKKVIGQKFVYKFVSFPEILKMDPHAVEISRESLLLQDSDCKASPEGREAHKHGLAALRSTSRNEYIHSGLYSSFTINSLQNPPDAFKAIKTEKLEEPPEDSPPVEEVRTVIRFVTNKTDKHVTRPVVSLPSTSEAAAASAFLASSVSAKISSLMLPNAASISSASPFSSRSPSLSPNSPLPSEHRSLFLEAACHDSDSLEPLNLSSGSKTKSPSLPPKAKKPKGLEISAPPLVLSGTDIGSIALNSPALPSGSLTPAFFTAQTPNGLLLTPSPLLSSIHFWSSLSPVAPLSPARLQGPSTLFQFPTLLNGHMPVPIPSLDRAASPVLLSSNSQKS
Method in brief: as §1

[4] = target: ELF4 (Homo sapiens, UniProt Q99607 1-663)
ELF4, sequence (Q99607 whole entry): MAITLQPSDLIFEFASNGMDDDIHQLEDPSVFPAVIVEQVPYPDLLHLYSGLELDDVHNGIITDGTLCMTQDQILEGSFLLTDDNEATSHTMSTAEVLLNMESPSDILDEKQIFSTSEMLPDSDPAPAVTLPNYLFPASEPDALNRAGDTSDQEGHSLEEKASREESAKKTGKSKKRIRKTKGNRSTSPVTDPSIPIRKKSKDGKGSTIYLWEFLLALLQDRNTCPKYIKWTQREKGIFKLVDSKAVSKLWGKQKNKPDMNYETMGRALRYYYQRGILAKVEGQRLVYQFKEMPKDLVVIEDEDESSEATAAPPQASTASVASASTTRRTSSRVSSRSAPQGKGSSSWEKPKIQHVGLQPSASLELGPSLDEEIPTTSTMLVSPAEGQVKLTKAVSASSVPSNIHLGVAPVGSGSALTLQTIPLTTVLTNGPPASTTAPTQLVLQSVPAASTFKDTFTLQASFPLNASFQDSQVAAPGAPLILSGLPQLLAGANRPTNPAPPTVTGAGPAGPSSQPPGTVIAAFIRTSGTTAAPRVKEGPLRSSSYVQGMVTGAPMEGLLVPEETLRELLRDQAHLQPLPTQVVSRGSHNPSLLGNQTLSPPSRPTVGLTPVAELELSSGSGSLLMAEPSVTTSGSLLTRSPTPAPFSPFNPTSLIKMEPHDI
Method in brief: as §1

[5] = target: T3, ELK4 (Homo sapiens, UniProt P28324-2 1-405)
T3 sequence: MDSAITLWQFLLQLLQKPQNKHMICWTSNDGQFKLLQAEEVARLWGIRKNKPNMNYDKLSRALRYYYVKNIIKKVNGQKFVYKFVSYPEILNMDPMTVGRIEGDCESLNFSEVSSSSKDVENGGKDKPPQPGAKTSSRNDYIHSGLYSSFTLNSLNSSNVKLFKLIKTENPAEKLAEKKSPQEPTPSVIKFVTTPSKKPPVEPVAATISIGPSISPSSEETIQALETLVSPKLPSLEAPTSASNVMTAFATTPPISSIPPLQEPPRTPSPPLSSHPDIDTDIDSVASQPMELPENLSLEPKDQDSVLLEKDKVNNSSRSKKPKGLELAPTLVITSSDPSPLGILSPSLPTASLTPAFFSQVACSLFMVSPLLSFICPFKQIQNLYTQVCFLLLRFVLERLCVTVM
Method in brief: as §1

[6] = target: T4, ETV2 (Homo sapiens, UniProt O00321 1-342)
T4 sequence: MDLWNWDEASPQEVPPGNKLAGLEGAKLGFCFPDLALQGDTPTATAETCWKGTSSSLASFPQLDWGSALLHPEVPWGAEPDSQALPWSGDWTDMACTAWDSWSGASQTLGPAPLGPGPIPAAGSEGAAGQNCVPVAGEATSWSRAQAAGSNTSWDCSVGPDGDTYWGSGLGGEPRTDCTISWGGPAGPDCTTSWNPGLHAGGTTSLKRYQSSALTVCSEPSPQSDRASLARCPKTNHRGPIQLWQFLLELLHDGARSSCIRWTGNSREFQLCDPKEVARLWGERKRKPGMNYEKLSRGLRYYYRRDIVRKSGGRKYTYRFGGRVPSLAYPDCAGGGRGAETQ
Method in brief: as §1

[7] = target: ETV1 (Homo sapiens, UniProt P50549 1-477)
ETV1, sequence (P50549 whole entry): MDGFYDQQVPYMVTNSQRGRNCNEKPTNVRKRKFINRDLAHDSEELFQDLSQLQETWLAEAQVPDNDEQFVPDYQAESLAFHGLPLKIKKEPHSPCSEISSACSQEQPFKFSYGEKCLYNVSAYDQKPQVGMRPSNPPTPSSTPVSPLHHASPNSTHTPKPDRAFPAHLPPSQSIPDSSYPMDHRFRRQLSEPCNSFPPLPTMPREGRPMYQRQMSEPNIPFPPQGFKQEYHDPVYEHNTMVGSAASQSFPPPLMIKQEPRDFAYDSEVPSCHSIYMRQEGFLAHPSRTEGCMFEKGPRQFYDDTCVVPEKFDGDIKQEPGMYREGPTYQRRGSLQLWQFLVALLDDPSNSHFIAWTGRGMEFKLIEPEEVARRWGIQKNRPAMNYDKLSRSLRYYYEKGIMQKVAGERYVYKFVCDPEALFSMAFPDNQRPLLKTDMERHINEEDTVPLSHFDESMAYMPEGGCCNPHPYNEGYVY
Method in brief: as §1

[8] = target: T5, ETV3L (Homo sapiens, UniProt Q6ZN32 1-361)
T5 sequence: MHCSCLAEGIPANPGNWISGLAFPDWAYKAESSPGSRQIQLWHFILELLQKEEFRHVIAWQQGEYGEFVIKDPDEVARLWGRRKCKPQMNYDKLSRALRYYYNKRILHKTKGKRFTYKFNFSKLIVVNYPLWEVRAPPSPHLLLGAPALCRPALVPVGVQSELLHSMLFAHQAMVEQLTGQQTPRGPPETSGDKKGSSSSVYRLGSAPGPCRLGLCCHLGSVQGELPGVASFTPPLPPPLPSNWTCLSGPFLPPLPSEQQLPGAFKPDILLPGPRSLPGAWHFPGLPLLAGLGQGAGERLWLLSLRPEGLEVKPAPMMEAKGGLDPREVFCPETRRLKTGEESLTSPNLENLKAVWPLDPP
Method in brief: as §1

[9] = target: T6, ETV3 (Homo sapiens, UniProt P41162-2 1-143)
T6 sequence: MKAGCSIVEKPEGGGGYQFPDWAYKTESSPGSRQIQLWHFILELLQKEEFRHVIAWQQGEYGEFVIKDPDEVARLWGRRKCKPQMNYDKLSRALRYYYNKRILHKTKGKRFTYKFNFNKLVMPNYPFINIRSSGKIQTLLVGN
Method in brief: as §1

[10] = target: T7, ELK1 (Homo sapiens, UniProt P19419 1-428)
T7 sequence: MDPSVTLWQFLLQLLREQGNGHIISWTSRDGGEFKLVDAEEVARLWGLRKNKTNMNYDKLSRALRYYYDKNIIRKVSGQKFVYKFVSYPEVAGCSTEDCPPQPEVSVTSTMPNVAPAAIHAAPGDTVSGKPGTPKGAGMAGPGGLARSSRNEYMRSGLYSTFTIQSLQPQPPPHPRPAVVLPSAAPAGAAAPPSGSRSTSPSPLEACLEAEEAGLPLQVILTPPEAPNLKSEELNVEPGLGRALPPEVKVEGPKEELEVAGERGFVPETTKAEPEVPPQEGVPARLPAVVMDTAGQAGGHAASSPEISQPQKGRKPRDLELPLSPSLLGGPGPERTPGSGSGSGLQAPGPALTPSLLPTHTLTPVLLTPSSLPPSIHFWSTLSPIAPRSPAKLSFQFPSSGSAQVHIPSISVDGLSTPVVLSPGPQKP
Method in brief: as §1

[11] = target: T8, ERG (Homo sapiens, UniProt P11308 1-479)
T8 sequence: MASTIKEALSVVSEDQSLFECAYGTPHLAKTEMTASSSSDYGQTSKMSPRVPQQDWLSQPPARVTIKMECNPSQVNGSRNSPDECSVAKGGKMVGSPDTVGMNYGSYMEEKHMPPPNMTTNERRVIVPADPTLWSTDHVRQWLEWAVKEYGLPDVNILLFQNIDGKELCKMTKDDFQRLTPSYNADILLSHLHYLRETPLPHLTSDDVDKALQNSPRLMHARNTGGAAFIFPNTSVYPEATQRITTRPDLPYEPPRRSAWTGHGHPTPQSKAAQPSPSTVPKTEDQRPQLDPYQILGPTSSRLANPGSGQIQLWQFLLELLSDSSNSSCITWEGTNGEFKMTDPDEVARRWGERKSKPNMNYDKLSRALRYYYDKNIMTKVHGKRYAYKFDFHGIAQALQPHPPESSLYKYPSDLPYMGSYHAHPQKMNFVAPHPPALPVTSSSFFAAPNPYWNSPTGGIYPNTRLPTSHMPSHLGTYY
Method in brief: as §1

[12] = target: T9, EHF (Homo sapiens, UniProt Q9NZC4 1-300)
T9 sequence: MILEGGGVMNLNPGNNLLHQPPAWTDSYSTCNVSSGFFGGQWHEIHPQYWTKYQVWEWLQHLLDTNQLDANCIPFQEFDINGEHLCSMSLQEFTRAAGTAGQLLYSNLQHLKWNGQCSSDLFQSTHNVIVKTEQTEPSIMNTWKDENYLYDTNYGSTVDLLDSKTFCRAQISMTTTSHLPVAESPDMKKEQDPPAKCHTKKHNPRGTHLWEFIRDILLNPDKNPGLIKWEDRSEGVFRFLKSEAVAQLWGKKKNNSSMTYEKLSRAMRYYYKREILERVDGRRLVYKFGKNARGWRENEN
Method in brief: as §1

[13] = target: T10, SPIC (Homo sapiens, UniProt Q8N5J4 1-248)
T10 sequence: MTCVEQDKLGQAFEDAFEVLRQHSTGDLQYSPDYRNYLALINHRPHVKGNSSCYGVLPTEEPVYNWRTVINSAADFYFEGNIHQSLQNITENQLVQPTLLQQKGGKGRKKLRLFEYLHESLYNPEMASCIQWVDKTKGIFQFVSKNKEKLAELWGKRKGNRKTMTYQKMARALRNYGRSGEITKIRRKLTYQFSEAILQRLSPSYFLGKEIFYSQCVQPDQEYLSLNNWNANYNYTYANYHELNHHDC
Method in brief: as §1

[14] = target: T11, ETV7 (Homo sapiens, UniProt Q9Y603 1-341)
T11 sequence: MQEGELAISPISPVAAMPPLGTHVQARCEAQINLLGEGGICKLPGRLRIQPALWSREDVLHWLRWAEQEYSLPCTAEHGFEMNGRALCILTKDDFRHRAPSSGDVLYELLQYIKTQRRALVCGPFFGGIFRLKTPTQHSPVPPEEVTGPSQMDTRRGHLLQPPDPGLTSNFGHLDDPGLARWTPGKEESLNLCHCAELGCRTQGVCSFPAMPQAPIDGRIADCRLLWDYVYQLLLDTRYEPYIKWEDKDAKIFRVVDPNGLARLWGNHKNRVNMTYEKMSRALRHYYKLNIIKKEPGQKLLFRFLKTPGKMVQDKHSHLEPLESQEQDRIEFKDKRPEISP
Method in brief: as §1

Sequence | binding signal [1] | binding signal [2] | binding signal [3] | binding signal [4] | binding signal [5] | binding signal [6] | binding signal [7] | binding signal [8] | binding signal [9] | binding signal [10] | binding signal [11] | binding signal [12] | binding signal [13] | binding signal [14]
CAAGCT | 1.05 fold enrichment (6-mer frequency, TF over GST control) | 1.04 fold enrichment (6-mer frequency, TF over GST control) | 1.03 fold enrichment (6-mer frequency, TF over GST control) | 1.02 fold enrichment (6-mer frequency, TF over GST control) | 1.13 fold enrichment (6-mer frequency, TF over GST control) | 1.02 fold enrichment (6-mer frequency, TF over GST control) | 1.04 fold enrichment (6-mer frequency, TF over GST control) | 1.05 fold enrichment (6-mer frequency, TF over GST control) | 1.02 fold enrichment (6-mer frequency, TF over GST control) |  |  |  |  | 
GCAGCC | 1.01 fold enrichment (6-mer frequency, TF over GST control) | 1.08 fold enrichment (6-mer frequency, TF over GST control) |  |  | 1.11 fold enrichment (6-mer frequency, TF over GST control) |  |  |  | 1 fold enrichment (6-mer frequency, TF over GST control) | 1.05 fold enrichment (6-mer frequency, TF over GST control) | 1.04 fold enrichment (6-mer frequency, TF over GST control) | 1.03 fold enrichment (6-mer frequency, TF over GST control) | 1.03 fold enrichment (6-mer frequency, TF over GST control) | 1.02 fold enrichment (6-mer frequency, TF over GST control)

Reference: article PMC7862700, “An all-to-all approach to the identification of sequence-specific readers for epigenetic DNA modifications on cytosine”
